Data taken from PubChem BioAssay (EPA / NIEHS).
Results filed as inconclusive are left out. Calls of active or inactive are those of the source. The calls were made as follows: active = hit-call score of the fitted dose curve at least 0.9, where 1 is the maximum; inconclusive = response in the unintended direction; inactive = score below 0.9.

What follows are compounds tested against human RAR-related Orphan Receptor beta (RORb), RORB (gene 6096) (UniProt Q92753) (assay: ATG_RORb_TRANS: Attagene TRANS-FACTORIAL HepG2 Assay for human RAR-related Orphan Receptor beta (RORb) (AID 2283010);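 as to AC50: potency for increased reporter mRNA meaning activation of RORb-Gal4 chimera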).
Sequence of human RAR-related Orphan Receptor beta (RORb), RORB (gene 6096) (Q92753 whole entry, looked up, the tested form may be a part): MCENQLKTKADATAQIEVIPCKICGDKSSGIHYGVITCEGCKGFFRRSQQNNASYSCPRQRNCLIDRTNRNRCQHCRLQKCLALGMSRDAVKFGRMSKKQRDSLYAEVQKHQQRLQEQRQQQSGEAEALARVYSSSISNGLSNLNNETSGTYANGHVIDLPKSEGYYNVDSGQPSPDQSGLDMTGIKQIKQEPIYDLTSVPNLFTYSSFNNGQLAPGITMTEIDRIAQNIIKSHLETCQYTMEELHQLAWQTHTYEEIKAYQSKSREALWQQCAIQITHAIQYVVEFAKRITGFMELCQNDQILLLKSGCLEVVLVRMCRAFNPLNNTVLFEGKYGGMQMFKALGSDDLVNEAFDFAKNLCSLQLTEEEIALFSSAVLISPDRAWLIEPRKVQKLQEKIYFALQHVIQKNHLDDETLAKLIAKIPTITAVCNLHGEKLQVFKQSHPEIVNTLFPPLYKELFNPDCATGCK
Protocol: ATG_TRANS is a cell-based, multiplexed-readout assay that uses HepG2, a human liver cell line, with measurements taken at 24 hours after chemical dosing in a 24-well plate.ATG_RORb_TRANS is one of 30 assay component(s) measured or calculated from the ATG_TRANS assay. It is designed to make measurements of mRNA induction, a form of inducible reporter, as detected with fluorescence intensity signals by Reverse transcription polymerase chain reaction (RT-PCR) and Capillary electrophoresis technology.Data from the assay component ATG_RORb_TRANS was analyzed into 1 assay endpoint. This assay endpoint, ATG_RORb_TRANS, was analyzed in the positive analysis fitting direction relative to DMSO as the negative control and baseline of activity. Using a type of inducible reporter, measures of mRNA for gain-of-signal activity can be used to understand the reporter gene at the transcription factor-level as they relate to the gene RORB. Furthermore, this assay endpoint can be referred to as a primary readout, because this assay has produced multiple assay endpoints where this one serves a reporter gene function. To generalize the intended target to other relatable targets, this assay endpoint is annotated to the nuclear receptor intended target family, where the subfamily is orphan.
Human liver HepG2 cells are transiently transfected with multiple reporter transcription units (MRTUs) in 6-well plates using FuGene 6 reagent (Roche; 3 ml FuGene/1 mg DNA). The MRTU constructs are regulated by a cis-regulating element (promoter). […] A major difference between the CIS and TRANS system is that in CIS activities of endogenous TFs are measured, whereas the TRANS assay evaluates changes in activities of exogenous, chimeric NR-Gal4 proteins. […] At the end of 24 hour incubation, total RNA was isolated using TriZol reagent (Invitrogen). The isolated RNA is then reverse-transcribed using oligo(dT) primer and Mo-MLV reverse transcriptase (Invitrogen) with DNAse I (Ambion) treatment for 30 min. The one-tenth of the produced cDNA was amplified by PCR using Taq DNA polymerase (Invitrogen) and two reporter sequence-specific primers. The PCR products were fluorescently labeled by primer extension with 6-arboxyfluorescein (6-FAM) 5'-labeled reporter sequence-specific primer (2 min at 95 C, 20 s at 68 C and 10 min at 72 C) and these products were digested with 5U of HpaI (New England Biolabs) for 2h at 37 C. The fragments were purified using Qiaquick PCR columns (Qiagen), analyzed on an ABI 3130xL genetic analyzer (Applied Biosystems) with peak positions identified by using a set of X-rhodamine (ROX)-labeled MapMarker1000 molecular weight standards (BioVentures). The raw capillary electrophoresis data was processed using Attagraph software (Attagene).
`C[N+](C)(C)CC(=O)O` was tested, and the outcome was “inactive”. `N#CC(c1ccccc1)c1ccccc1` was tested, and the outcome was “inactive”. For `CCCCCCC1CCOC1=O` (stereo not given), the outcome was “inactive”. `Cc1ccc(C)c2ccccc12` was tested, and the outcome was “inactive”. For `CC(C)CCCCCCCOC(=O)c1ccccc1C(=O)OCCCCCCCC(C)C`, the outcome was “inactive”. In the case of `CN(C)C(=O)C(c1ccccc1)c1ccccc1`, the outcome is reported as “inactive”. In the case of `CC(=O)C=Cc1ccccc1`, the outcome is reported as “inactive”. For `COC(=O)COc1ccc(Cl)cc1Cl`, the outcome was “inactive”. `O=C(CCl)c1ccccc1` was tested, and the outcome was “inactive”. With `CC=Cc1ccc2c(c1)OCO2` the outcome was “inactive”. `O=C(O)c1cc[c]([Hg][Cl])cc1` was tested, and the outcome was “inactive”. In the case of `CNC(=N[N+](=O)[O-])NCC1CCOC1` (stereo not given), the outcome is reported as “inactive”. `N#CCNCC#N` was tested, and the outcome was “inactive”. In the case of `CC1CCC(=O)O1` (stereo not given), the outcome is reported as “inactive”. For `CCCCCCCCCCCCCCCC[N+](C)(C)C`, the outcome was “inactive”. For `C=C(Cl)CCl`, the outcome was “inactive”. For `O=C(O)CCl`, the outcome was “inactive”. For `[Cl-].[Cl-].[Cl-].[Yb+3]`, the outcome was “inactive”. With `CC1(C)[C@H](C(=O)O[C@H](C#N)c2cccc(Oc3ccccc3)c2)[C@@H]1C=C(Br)Br` the outcome was “inactive”. In the case of `O=C(O)CCCc1ccc(N(CCCl)CCCl)cc1`, the outcome is reported as “inactive”. `Cc1ncc(C[n+]2csc(CCO)c2C)c(N)n1` was tested, and the outcome was “inactive”. In the case of `O=C(CCN1CC1)OCC(CO)(COC(=O)CCN1CC1)COC(=O)CCN1CC1`, the outcome is reported as “inactive”. In the case of `CC(=O)/C=C/c1ccccc1`, the outcome is reported as “inactive”. `[N-]=[N+]=CC(=O)OC[C@H](N)C(=O)O` was tested, and the outcome was “inactive”. In the case of `C[C@]12CC[C@H](O)C[C@H]1CC[C@@H]1[C@@H]2C[C@@H](O)[C@]2(C)[C@@H](C3=CC(=O)OC3)CC[C@]12O`, the AC50 is reported as 1.29 µM (active). With `CCCCOC(=O)CCC(=O)OCCCC` the outcome was “inactive”. In the case of `CNC(=O)Oc1cc(C)c(SC)c(C)c1`, the outcome is reported as “inactive”. For `c1ccc2c(c1)CCCC2`, the outcome was “inactive”. For `O=C=Nc1ccccc1`, the outcome was “inactive”. `CCc1cc(C)cc(CC)c1-c1c(OC(=O)C(C)(C)C)n2n(c1=O)CCOCC2` was tested, and the outcome was “inactive”. In the case of `CC(Cc1ccc(C(C)(C)C)cc1)CN1C[C@@H](C)O[C@@H](C)C1` (stereo not given in full), the outcome is reported as “inactive”. `CCN(CC)C(=S)S` was tested, and the outcome was “inactive”. In the case of `O=C1C=CC(=O)C=C1`, the outcome is reported as “inactive”. For `CCCC=NO`, the outcome was “inactive”. In the case of `Cc1ccccc1CCl`, the outcome is reported as “inactive”. In the case of `COc1ccc(CO)cc1`, the outcome is reported as “inactive”. With `C#CC1(O)CCCCC1` the outcome was “inactive”. In the case of `ClCCCCCCCl`, the outcome is reported as “inactive”. In the case of `O=c1[nH]c(Cl)c(Cl)cc1Cl`, the outcome is reported as “inactive”. In the case of `O=P1(NCCCl)OCCCN1CCCl` (stereo not given), the outcome is reported as “inactive”.
